In PubChem BioAssay (Tox21):
Records with an inconclusive call do not appear. The source made the active and inactive calls. Unless noted, calls follow the shape of the full dose curve.

Tests used:
[1] = Nuclear factor erythroid 2-related factor 2/antioxidant responsive element (Nrf2/ARE) small molecule agonists: qHTS cell viability counter screen in human keratinocytes (AID 1919968; active = well fitted curve in the direction sought with a large enough effect in the repeat runs; an effect the other way counts as inactive or inconclusive; also: nearly all actives have a fitted effect of over 55% in size)
Procedure, shortened: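 Parallel cytotoxicity read: KeratinoSens HaCaT cells, compound treatment 23 h, viability by CellTiter-Fluor fluorescence 1 h post-reagent.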

[2] = Nuclear factor erythroid 2-related factor 2/antioxidant responsive element (Nrf2/ARE) small molecule agonists: luciferase reporter gene qHTS assay in human keratinocytes (AID 1919969); also: nearly all actives have a fitted effect of over 35% in size; also: potency is read from the fitted curve at half-maximal effect
[3] = target: Gonadotropin-releasing hormone receptor (Homo sapiens) (UniProt P30968); assay: Human gonadotropin-releasing hormone receptor (GnRHR) small molecule agonists, calcium flux assay in GnRHR-HEK293 cells (AID 1920063); also: nearly all actives have a fitted effect of over 35% in size
Procedure, shortened: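 Calcium flux, agonist mode, human GnRHR stably integrated in HEK293; dye 1 h at 37 C before compound; Ex/Em=480/540 kinetic read, 3 min; 15 concentrations, triplicate.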

[4] = target: KiSS-1 receptor (Homo sapiens) (UniProt Q969F8); assay: Human kisspeptin (KISS1R) small molecule agonists, calcium flux assay in KISS1R-HEK293 cells (AID 1920064; active = well fitted curve in the direction sought with a large enough effect in the repeat runs; an effect the other way counts as inactive or inconclusive)
Procedure, shortened: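 Triplicate 15-concentration series were applied to dye-loaded human KISS1R HEK293 cells, and agonist-evoked calcium fluorescence was captured for 3 min.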

[5] = G protein-coupled receptor (GPCR) small molecule agonists, calcium flux assay: HEK293 wild type cell line counter screen (AID 1920065)
Procedure, shortened: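 Non-specific calcium responders were flagged by adding DMSO-dissolved compounds to dye-loaded cells and reading 480/540 nm fluorescence each second for 3 min; ATP served as positive control.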

[6] = p53 small molecule agonists, cell-based qHTS assay with human liver microsomes (AID 1963577);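 also: p53 response element beta-lactamase reporter cells with liver microsomes plus NADPH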
Procedure, shortened: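 Reporter activation was measured by LiveBLAzer fluorescence intensity in p53RE-bla cells, which had been exposed to compounds for 16 h at 37 C alongside 0.5 mg/mL human liver microsomes and 0.5 mg/mL NADPH (final concentrations).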

[7] = p53 small molecule agonists, cell-based qHTS assay with rat liver microsomes (AID 1963578)
Procedure, shortened: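 Compound in DMSO added to p53RE-bla cells 5 h post-plating; rat microsomes/NADPH 0.5 mg/mL final; 16 h, 37 C; LiveBLAzer 2 h RT.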

[8] = p53 small molecule agonists, cell-based qHTS assay with human liver microsomes: qHTS cell viability counter screen (AID 1963579); also: nearly all actives have a fitted effect of over 45% in size; also: potency is read from the fitted curve at half-maximal effect
Procedure, shortened: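 HLM-supplemented (0.5 mg/mL final) and NADPH-supplemented (0.5 mg/mL final) p53RE-bla cultures, 4,000 cells per well, were dosed with compounds in DMSO for 16 h at 37 C; luminescent ATP detection (CellTiter-Glo, 30 min, room temperature) quantified surviving cells.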

[9] = p53 small molecule agonists, cell-based qHTS assay: qHTS cell viability counter screen (AID 1963581); also: nearly all actives have a fitted effect of over 45% in size
Procedure, shortened: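 Multiplexed with the reporter read, a CellTiter-Glo step (30 min, room temperature) gauges ATP-based viability of HCT-116 p53RE-bla cells after 16 h compound incubation at 37 C.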

[10] = p53 small molecule agonists, cell-based qHTS assay (AID 1963582; active = well fitted activation curve with a large enough effect in the signal ratio in the repeat runs, not every such curve was filed as active; the % refers to the signal ratio)
Procedure, shortened: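 Beta-lactamase reporter cells (p53RE-bla) treated with compounds for 16 h at 37 C; FRET substrate, 2 h, room temperature; fluorescence intensity.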

[11] = target: 5-hydroxytryptamine receptor 2A (Homo sapiens) (UniProt P28223); assay: 5-hydroxytryptamine receptor 2A (HTR2A) small molecule antagonists, cell-based qHTS assay (AID 1963586); also: nearly all actives have a fitted effect of over 45% in size; also: potency is read from the fitted curve at half-maximal effect
Procedure, shortened: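 CHO cells stably expressing human HTR2A were plated for 18 h at 37 C, then loaded with calcium dye for 1 h. Compounds were preincubated 5 min at room temperature before DOI (4 nM solution) was added. Kinetic fluorescence was read for 3 min.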

[12] = target: 5-hydroxytryptamine receptor 2A (Homo sapiens) (UniProt P28223); assay: 5-hydroxytryptamine receptor 2A (HTR2A) small molecule agonists, cell-based qHTS assay (AID 1963587); also: nearly all actives have a fitted effect of over 30% in size
Procedure, shortened: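 Kinetic calcium-flux fluorescence (2 min, 1 sec intervals) after compound addition in agonist mode. HTR2A-CHO cells were cultured 18 h, then dye-loaded 1 h at 37 C.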

[13] = target: Muscarinic acetylcholine receptor M1 (Homo sapiens) (UniProt P11229); assay: Cholinergic receptor muscarinic 1 (CHRM1) small molecule agonists, cell-based qHTS assay (AID 1963589); also: nearly all actives have a fitted effect of over 35% in size
Procedure, shortened: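 qHTS, 15-point titration, 3 independent runs: compounds pin-transferred onto dye-loaded CHRM1-CHO cells (human M1), calcium fluorescence followed every second to detect agonism.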

[14] = cAMP Responsive Elements (CRE) small molecule agonists, cell-based qHTS assay (AID 1963590)
Procedure, shortened: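 Quantitative HTS for CRE agonists: HEK 293T CRE-bla cells, overnight plating, 3 h compound incubation at 37 C/5% CO2, then 2 h room-temperature LiveBLAzer B/G FRET substrate loading.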

[15] = cAMP Responsive Elements (CRE) small molecule antagonists, cell-based qHTS assay (AID 1963591; active = well fitted inhibition curve with a large enough effect in the signal ratio in the repeat runs, not every such curve was filed as active; the % refers to the signal ratio)
Procedure, shortened: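 Fluorescence intensity from cleaved LiveBLAzer B/G substrate (2 h, room temperature) quantified CRE-bla activity in HEK 293T cells exposed 3 h to compound with 0.25 uM final NKH477.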

[16] = target: Beta-2 adrenergic receptor (Homo sapiens) (UniProt P07550); assay: Adrenergic beta2 receptor (ADRB2) small molecule antagonists, cell-based qHTS assay (AID 1963592); also: nearly all actives have a fitted effect of over 50% in size; also: potency is read from the fitted curve at half-maximal effect
Procedure, shortened: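 Assay format: CHO-ADRB2 cells, 18-20hr seeding at 37C/5% CO2, then compound plus 1nM isoproterenol agonist mix for 0.5hr RT. Homogeneous time-resolved fluorescence cAMP detection after 1hr, expressed as 665/615 nm ratio.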

[17] = target: D(2) dopamine receptor (Homo sapiens) (UniProt P14416); assay: Dopamine D2 receptor (DRD2) small molecule agonists, cell-based qHTS assay (AID 1963594); also: nearly all actives have a fitted effect of over 35% in size
Procedure, shortened: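 cAMP accumulation in DRD2-HEK293 cells measured by HTRF after 1 h detection; compounds added 10 min before NKH477 (200nM […]) forskolin-analogue stimulation, 30 min at room temperature, with Ro20-1724 present at 0.1 mM final.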

[18] = target: Muscarinic acetylcholine receptor M1 (Homo sapiens) (UniProt P11229); assay: Cholinergic receptor muscarinic 1 (CHRM1) small molecule antagonists, cell-based qHTS assay (AID 1963588); also: nearly all actives have a fitted effect of over 40% in size; also: potency is read from the fitted curve at half-maximal effect
Procedure, shortened: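 Compounds were tested at 15 concentrations in three independent runs. Dye-loaded CHRM1-CHO cells were exposed 5 min at room temperature before stimulation by acetylcholine added at 50nM. Intracellular calcium was read kinetically on FDSS for 3 min.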

[19] = target: D(2) dopamine receptor (Homo sapiens) (UniProt P14416); assay: Dopamine D2 receptor (DRD2) small molecule antagonists, cell-based qHTS assay (AID 1963595; active = well fitted inhibition curve with a large enough effect in the signal ratio in the repeat runs, with a control signal flat; the % refers to the signal ratio)
Procedure, shortened: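 Antagonist mode in DRD2-HEK293 cells: after compound addition with 0.1 mM Ro20-1724, cells received quinpirole (12 nM) and NKH477 (200 nM) for 30 min at room temperature; HTRF cAMP read after 1 h detection.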

[20] = target: Beta-2 adrenergic receptor (Homo sapiens) (UniProt P07550); assay: Adrenergic beta2 receptor (ADRB2) small molecule agonists, cell-based qHTS assay (AID 1963593);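 also: CHO cells stably overexpressing human ADRB2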
Procedure, shortened: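 CHO cells stably over-expressing ADRB2 were plated overnight at 37C, then dosed with compounds plus a stimulation mix containing 100uM IBMX and 25uM Ro-20-1724 for 0.5hr at room temperature. cAMP was measured by HTRF competition, 1hr.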

Measured: Potency

Sequence of Beta-2 adrenergic receptor (Homo sapiens) (P07550 whole entry, looked up): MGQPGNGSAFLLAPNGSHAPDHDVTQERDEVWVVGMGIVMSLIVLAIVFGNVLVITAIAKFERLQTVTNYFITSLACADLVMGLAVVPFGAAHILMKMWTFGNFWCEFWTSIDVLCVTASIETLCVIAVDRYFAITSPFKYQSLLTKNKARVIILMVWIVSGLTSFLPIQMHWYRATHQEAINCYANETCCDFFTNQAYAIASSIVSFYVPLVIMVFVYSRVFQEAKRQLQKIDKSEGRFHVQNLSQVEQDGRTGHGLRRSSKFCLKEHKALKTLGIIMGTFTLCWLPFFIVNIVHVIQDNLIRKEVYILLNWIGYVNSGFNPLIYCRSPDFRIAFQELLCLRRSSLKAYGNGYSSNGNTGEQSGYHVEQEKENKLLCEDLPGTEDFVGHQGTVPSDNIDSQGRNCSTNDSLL
Sequence of Muscarinic acetylcholine receptor M1 (Homo sapiens) (P11229 whole entry, looked up): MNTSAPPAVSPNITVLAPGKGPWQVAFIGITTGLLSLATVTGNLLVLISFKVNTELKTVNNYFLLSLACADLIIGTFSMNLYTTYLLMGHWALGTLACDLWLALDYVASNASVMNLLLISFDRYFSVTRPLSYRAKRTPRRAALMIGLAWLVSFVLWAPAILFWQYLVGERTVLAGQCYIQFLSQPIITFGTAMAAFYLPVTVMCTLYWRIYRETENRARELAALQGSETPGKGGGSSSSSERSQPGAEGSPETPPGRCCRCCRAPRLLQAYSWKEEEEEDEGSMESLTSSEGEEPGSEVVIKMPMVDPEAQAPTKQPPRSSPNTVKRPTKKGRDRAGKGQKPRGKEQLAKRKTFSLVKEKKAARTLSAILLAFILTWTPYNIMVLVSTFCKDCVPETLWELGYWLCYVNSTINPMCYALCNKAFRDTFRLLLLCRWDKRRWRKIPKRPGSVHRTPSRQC
Sequence of 5-hydroxytryptamine receptor 2A (Homo sapiens) (P28223 whole entry, looked up): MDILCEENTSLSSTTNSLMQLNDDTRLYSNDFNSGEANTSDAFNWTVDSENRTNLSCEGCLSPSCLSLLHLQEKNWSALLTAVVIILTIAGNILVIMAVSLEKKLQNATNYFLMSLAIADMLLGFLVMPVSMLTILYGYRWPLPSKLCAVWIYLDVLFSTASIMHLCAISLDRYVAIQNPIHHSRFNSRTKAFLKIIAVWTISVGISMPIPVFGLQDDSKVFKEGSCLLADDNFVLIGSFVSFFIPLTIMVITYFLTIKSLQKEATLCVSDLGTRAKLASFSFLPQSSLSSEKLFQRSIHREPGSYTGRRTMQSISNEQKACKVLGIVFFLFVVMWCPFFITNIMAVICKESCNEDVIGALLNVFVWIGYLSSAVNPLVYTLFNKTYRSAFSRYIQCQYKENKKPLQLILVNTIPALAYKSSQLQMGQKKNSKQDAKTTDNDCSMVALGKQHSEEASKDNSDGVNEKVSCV
Sequence of KiSS-1 receptor (Homo sapiens) (Q969F8 whole entry, looked up): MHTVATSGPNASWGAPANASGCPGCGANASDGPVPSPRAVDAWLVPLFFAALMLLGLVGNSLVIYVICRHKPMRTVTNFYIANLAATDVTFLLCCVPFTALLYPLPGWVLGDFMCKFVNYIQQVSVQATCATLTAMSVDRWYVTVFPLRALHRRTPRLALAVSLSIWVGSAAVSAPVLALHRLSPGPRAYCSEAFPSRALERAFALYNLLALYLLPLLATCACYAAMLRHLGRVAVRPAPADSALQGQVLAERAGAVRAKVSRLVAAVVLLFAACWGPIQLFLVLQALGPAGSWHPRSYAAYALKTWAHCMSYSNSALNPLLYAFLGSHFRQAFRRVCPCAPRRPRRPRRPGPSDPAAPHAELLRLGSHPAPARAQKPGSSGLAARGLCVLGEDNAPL
Sequence of Gonadotropin-releasing hormone receptor (Homo sapiens) (P30968 whole entry, looked up): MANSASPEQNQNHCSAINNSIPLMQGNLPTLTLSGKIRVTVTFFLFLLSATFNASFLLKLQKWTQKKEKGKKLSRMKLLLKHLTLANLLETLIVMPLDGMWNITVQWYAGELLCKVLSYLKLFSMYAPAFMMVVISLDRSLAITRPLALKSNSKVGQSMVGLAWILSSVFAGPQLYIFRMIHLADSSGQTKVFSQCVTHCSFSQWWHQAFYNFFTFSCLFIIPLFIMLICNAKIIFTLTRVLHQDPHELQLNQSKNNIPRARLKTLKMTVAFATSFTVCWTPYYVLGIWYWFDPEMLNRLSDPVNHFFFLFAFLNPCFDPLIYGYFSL
Sequence of D(2) dopamine receptor (Homo sapiens) (P14416 whole entry, looked up): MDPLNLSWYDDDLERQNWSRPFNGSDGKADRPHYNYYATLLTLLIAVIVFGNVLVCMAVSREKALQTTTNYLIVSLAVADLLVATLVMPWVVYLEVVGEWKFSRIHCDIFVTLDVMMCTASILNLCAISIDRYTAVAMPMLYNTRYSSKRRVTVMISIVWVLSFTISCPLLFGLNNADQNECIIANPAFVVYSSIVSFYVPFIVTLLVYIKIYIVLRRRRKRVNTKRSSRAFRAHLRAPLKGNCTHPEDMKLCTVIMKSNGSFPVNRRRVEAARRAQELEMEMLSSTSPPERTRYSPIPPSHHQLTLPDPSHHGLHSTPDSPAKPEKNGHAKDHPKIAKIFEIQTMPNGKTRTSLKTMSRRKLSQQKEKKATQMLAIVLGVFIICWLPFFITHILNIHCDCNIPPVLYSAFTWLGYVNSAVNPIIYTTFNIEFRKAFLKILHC

CC(C)[N+](C)(C)CC(O)COc1cccc2ccccc12 (stereo not drawn)
active: [16] 15 µM
not listed: [18] | [19] | [20]
inactive: all other assays above

CC1CCCO1 (stereo not drawn)
not listed: [20]
inactive: all other assays above

O=C(CCCCC(=O)Nc1c(I)cc(I)c(C(=O)O)c1I)Nc1c(I)cc(I)c(C(=O)O)c1I
not listed: [16] | [19] | [20]
inactive: all other assays above

C=CC(=O)OCC(Br)CBr (stereo not drawn)
active: [2] 68.6 µM
not listed: [20]
inactive: all other assays above

CN(C)C/C=C(/c1ccc(Br)cc1)c1cccnc1
not listed: [16] | [17] | [19]
inactive: all other assays above

CC(C)CCCC(C)(C)O
not listed: [12] | [20]
inactive: all other assays above

CN(C(=O)C(Cl)Cl)c1ccc(OC(=O)c2ccco2)cc1
not listed: [15] | [20]
inactive: all other assays above

CC(C)c1ccc2oc3nc(N)c(C(=O)O)cc3c(=O)c2c1
active: [2] 0.944 µM
not listed: [13] | [14] | [15]
inactive: all other assays above

c1ccc(C[P+](c2ccccc2)(c2ccccc2)c2ccccc2)cc1
active: [18] 4.72 µM
not listed: [10] | [14] | [15] | [16]
inactive: all other assays above

CC(c1cc(C(C)(C)C)cc(C(C)(C)C)c1O)c1cc(C(C)(C)C)cc(C(C)(C)C)c1O
not listed: [12] | [17] | [18] | [20]
inactive: all other assays above

CCO
not listed: [11] | [12] | [13] | [16] | [18] | [20]
inactive: all other assays above

CCCCCCCCCC#N
active: [2] 68.2 µM | [8] 11.4 µM
not listed: [11] | [13] | [20]
inactive: all other assays above

[O-][n+]1cccc(/C(Cl)=N/OC[C@@H](O)CN2CCCCC2)c1
not listed: [11] | [17] | [18] | [20]
inactive: all other assays above

O=C(CCc1ccc(O)cc1)c1c(O)cc(O)cc1O
active: [2] 70.1 µM | [11] 38.4 µM
not listed: [10] | [14] | [20]
inactive: all other assays above
